From ChEMBL document CHEMBL3433997, “St. Jude Leishmania screening dataset” (2016)

Experiments:
Type in all cases: functional
[1] = target: Solute carrier family 2, facilitated glucose transporter member 1 (Homo sapiens) (UniProt P11166); experiment: ST_JUDE_LEISH: Cytotoxicity at 2uM final concentration against transgenic Leishmania Mexicana promastigotes LmGLUT1 that are glucose transport deficient and complemented with the human glucose transporter GLUT1. Activity is measured by DNA content using SYBR green in vitro
Solute carrier family 2, facilitated glucose transporter member 1 (Homo sapiens), sequence (P11166 whole entry): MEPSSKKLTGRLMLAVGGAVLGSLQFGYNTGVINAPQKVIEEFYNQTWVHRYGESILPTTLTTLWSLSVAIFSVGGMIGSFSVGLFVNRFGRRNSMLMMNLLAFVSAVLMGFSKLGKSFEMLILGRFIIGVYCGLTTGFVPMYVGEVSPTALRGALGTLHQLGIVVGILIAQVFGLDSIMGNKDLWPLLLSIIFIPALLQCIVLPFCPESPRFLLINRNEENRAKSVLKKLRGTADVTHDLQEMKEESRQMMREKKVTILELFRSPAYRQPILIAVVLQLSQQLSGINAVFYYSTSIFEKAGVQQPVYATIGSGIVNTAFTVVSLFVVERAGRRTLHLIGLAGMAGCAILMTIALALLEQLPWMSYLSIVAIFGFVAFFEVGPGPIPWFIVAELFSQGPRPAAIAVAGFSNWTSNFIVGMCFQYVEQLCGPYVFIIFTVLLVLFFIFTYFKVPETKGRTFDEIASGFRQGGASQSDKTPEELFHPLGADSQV

[2] = target: Hexose transporter 1 (Plasmodium falciparum) (UniProt O97467); experiment: ST_JUDE_LEISH: Cytotoxicity at 2uM final concentration against transgenic Leishmania Mexicana promastigotes LmPfHT that are glucose transport deficient and complemented with the Plasmodium falciparum hexose transporter. Activity is measured by DNA content using SYBR green in vitro
[3] = target: Glucose transporter (Leishmania mexicana) (UniProt O61059); experiment: ST_JUDE_LEISH: Cytotoxicity at 2uM final concentration against transgenic Leishmania Mexicana promastigotes LmGT2 that are glucose transport deficient and complemented with the L. Mexicana glucose transporter 2. Activity is measured by DNA content using SYBR green in vitro

## Cc1[nH]c(C)c(-c2ccc(Oc3ccccc3)cc2)c(=O)c1Br
[1]
  inhibition: 1.44%
[2]
  inhibition: 1.17%
[3]
  inhibition: -0.53%

## O=C(/C=C/c1ccccc1Cl)Nc1ccc(Br)c(OCCN2CCC(O)(c3ccccc3)CC2)c1
[1]
  inhibition: 2.66%
[2]
  inhibition: 0.95%
[3]
  inhibition: -0.34%

## O=C(Cc1cccnc1)Nc1cccc(-c2cccc(-c3nc4cc(C(F)(F)F)ccc4[nH]3)c2)c1
[1]
  inhibition: 2.67%
[2]
  inhibition: 1.57%
[3]
  inhibition: 1.35%

## COc1ccc2nccc([C@@H](O)CN3CCC(NCc4cc5ccccc5[nH]4)CC3)c2n1
[1]
  inhibition: 46%
[2]
  inhibition: 59.2%
[3]
  inhibition: 62.5%

## COc1cccc(NC(=O)Nc2ccc(-c3oc(C(=O)NCC(c4ccccc4)N(C)C)cc3-c3ccncc3)cc2)c1 (stereo unspecified)
[1]
  inhibition: 5.08%
[2]
  inhibition: 3.73%
[3]
  inhibition: 3.18%

## COc1ccc2[nH]cc(C3CCN(CCC4CCN(C(=O)/C=C/c5ccc(Cl)c(Cl)c5)CC4)CC3)c2c1
[1]
  inhibition: 2.88%
[2]
  inhibition: 1.24%
[3]
  inhibition: 1.93%

## COc1ccc2ncc(F)c(CCN3CC(O)C(CNCc4ccc(F)cc4)C3)c2n1 (stereo unspecified)
[1]
  inhibition: 3.37%
[2]
  inhibition: 3.9%
[3]
  inhibition: 2.68%

## CCOC(=O)c1c(C)noc1Nc1cccc(C)c1C
[1]
  inhibition: -3.16%
[2]
  inhibition: -1.56%
[3]
  inhibition: -4.02%

## O=S(=O)(NC1CCN(c2ccnc3cc(Cl)ccc23)C1)c1cccs1 (stereo unspecified)
[1]
  inhibition: 0.41%
[2]
  inhibition: -0.12%
[3]
  inhibition: 1.61%

## Oc1ccc2[nH]c(-c3cccc(F)c3)nc2c1CN1CCC(O)(c2ccccc2)CC1
[1]
  inhibition: 3.21%
[2]
  inhibition: 4.5%
[3]
  inhibition: 1.7%

## CCOc1ccc2c(=NN=Cc3cc(OC)c(OC)c(OC)c3)cc(C)[nH]c2c1
[1]
  inhibition: 2.5%
[2]
  inhibition: 1.22%
[3]
  inhibition: -0.3%

## CC(CN(C)C)C(=O)Nc1ccc(-c2cccc(-c3nc4cc(C(F)(F)F)ccc4[nH]3)c2)cc1 (stereo unspecified)
[1]
  inhibition: 1.9%
[2]
  inhibition: 1.89%
[3]
  inhibition: -2.14%
